Bioassay records as filed in PubChem.
The list is not random: actives were taken first. Their share in the collection is about 3.4%.
TEAD-YAP block: TEAD-YAP interaction inhibition. AID 1259422. inhibition, % at 9.12 µM. hit rate 1.4% among 640,000. HEK-TIYL cells, TEAD-Gal4/YAP UAS-luciferase luminescence; in the data active = inhibition above about 32%;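 note: 0% = median of test compound wells and 100% = reference inhibitor wells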
MITF inh: blocks human microphthalmia-associated transcription factor. O75030. AlphaScreen MITF homodimerization, bead proximity signal. inhibition, % at 2.6 µM. hit rate 0.91% among 650,000. AID 1259374; in the data active = inhibition above about 50%;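 note: 0% = vehicle wells with protein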
GPR151 activ: activates the human receptor GPR151 | Q8TDV0 | AID 1508602 | PathHunter beta-arrestin GPR151 cells, luminescence | activation, % at 11.2 µM | hit rate 1% among 650,000; in the data active = activation above about 4.9%;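 note: 0% = median of compound wells and 100% = cells with positive control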
Target sequence (Q8TDV0 whole entry, looked up): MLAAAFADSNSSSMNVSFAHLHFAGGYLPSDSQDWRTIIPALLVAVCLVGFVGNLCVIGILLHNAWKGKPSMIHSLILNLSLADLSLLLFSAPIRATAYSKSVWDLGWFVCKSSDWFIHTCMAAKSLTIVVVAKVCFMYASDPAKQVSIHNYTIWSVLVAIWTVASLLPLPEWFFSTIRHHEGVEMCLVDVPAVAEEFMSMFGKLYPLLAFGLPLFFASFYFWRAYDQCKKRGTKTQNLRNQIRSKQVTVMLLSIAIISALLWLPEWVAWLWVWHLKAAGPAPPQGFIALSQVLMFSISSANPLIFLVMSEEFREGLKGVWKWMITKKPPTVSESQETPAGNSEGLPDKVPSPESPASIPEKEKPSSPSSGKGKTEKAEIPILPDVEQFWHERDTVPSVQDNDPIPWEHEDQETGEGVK
FBW7 act: human FBW7 E3 ligase activation, primary screen; AlphaScreen FBW7–phospho-cyclin E peptide binding, activator screen; normalized activity (activation), % at 26.1 µM; hit rate 0.13% among 650,000; AID 1259310; in the data active = normalized activity above about 1.9%;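 note: purified mutant Fbw7 with reduced substrate affinity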
GPR151 confirm: human GPR151 activation, confirmation screen. shares compounds with GPR151 activ. GPR151 PathHunter beta-arrestin cells, luminescence, 90 min; % of EA-reagent control over plate median. activation, % at 11.2 µM. 6,700 tested, under 10 active;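 active = mean percent activation across replicates above the confirmation screen cutoff of 4.91%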
GPR119 ag: GPR119 activation, counter-screen for GPR151 activators; GPR119 PathHunter beta-arrestin cells, luminescence, 90 min; 0 = compound-well median, 100 = enzyme-acceptor control; activation, % at 11.2 µM; shares compounds with GPR151 activ; AID 1508611; hit rate 0.3% among 6,700;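 active = mean percent activation in the counterscreen above 29.09%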;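 note: counterscreen on off-target GPR119 to flag nonselective hits from the GPR151 activator screen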
The depositor's hits bear a star; . = no result shown; ! = a repeat was not active.

SMILES	TEAD-YAP block	MITF inh	GPR151 activ	FBW7 act	GPR151 confirm	GPR119 ag
O=C(CN1c2cccc3cccc(c23)S1(=O)=O)Nc1ccc(Br)cc1F	8	-9	7.1*	0	1	9
CCc1csc2ncc(C(=O)Nc3ccc(OC(F)(F)F)cc3)c(=O)n12	5	3	0	0	.	.
Cn1nc(CC(=O)Nc2ccc3c(c2)OCO3)c2ccccc2c1=O	26	0	0	0	.	.
CCOC(=O)c1c(C)[nH]c(NC(=O)Nc2ccc(OCC)cc2)c1C	3	-6	6.0*	0	1	4
CS(=O)(=O)N1CCC(Oc2ccc(-c3cc4ccccc4o3)cc2)CC1	-7	-4	2	0	.	.
CC(C)=CCN1CCN(Cc2cccc(OCCO)c2)CC1CCO (centres undefined)	0	0	-1	0	.	.
CCOC(=O)c1sc2nc(SCc3cccc([N+](=O)[O-])c3)n(Cc3ccc(Cl)cc3)c(=O)c2c1C	-6	13	-1	0	.	.
Cc1ccccc1NC(=O)CSc1nc2cc3c(cc2cc1C#N)OCO3	6	-6	1	0	.	.
Cc1ccc(N(C(=O)CCc2ccccc2)C2C=CS(=O)(=O)C2)cc1C (centres undefined)	9	0	5.4*	0	0	3
Cc1ccccc1CN1CCN(Cc2ccn[nH]2)CC1CCO (centres undefined)	-5	9	6.0*	0	-1	-8
Cc1cccc(-c2cnc(C)nc2C2CCCN(C(=O)CN(C)C)C2)c1 (centres undefined)	-1	-3	14*	0	1	-1
OCCNCCCCOc1cccc(Cl)c1Cl	13	35	-4	1	.	.
COc1ccc(-c2onc(C)c2I)cc1	-4	10	-1	0	.	.
c1ccc(CNc2nc(Nc3cccnc3)nc3nc[nH]c23)cc1	15	-9	3	0	.	.
CCCCCCN1C(=O)C2C(C(=O)Nc3cccc(SC)c3)C3C=CC2(O3)C1C(=O)NC1CCCCC1 (centres undefined)	7	-1	-1	0	.	.
CCOC(=O)COc1ccc(S(=O)(=O)NC(C)CC)cc1 (centres undefined)	4	-4	5.3*	0	0	9
Nc1ccc(NC2=C(N3CCCCC3)C(=O)c3ccccc3C2=O)cc1	-1	-6	-1	-1	.	.
Cn1nnc2cc(NC(=O)Nc3ccc(Br)cc3)ccc21	-92	0	5.9*	0	0	1
Cc1cc(F)ccc1NC(=O)CCNc1c(N2CCCC2)c(=O)c1=O	-3	14	5.0*	0	0	-13
O=C(O)CCC(=O)Nc1cccc(-c2nnc(-c3ccccc3)o2)c1	-6	3	5.0*	0	-1	-11
O=C(c1ccco1)N1CCN(c2nccn3c(-c4cccc(Cl)c4)cnc23)CC1	-1	18	6.9*	0	1	21
c1ccc(-c2nn3cnnc3c3ccccc23)cc1	-15	6	1	0	.	.
CCC(=O)Nc1nn2c(CC(C)C)nnc2s1	6	-13	5.0*	0	0	-6
CN1CC(=O)N2CCN(C(=O)c3cccc4ccccc34)C[C@@H]2C1=O	-4	12	0	0	.	.
O=c1[nH]c(=S)[nH]c(O)c1N=Nc1c(F)cccc1F	-7	-5	0	-1	.	.
SMILES	TEAD-YAP block	MITF inh	GPR151 activ	FBW7 act	GPR151 confirm	GPR119 ag
c1ccc(-n2nnnc2NCC2COc3ccccc3O2)cc1 (centres undefined)	0	-15	5.1*	0	-1	0
Cc1cc(I)cc2c1NC(C(=O)O)C1CC=CC21 (centres undefined)	8	50	2	0	.	.
Cn1nccc1Nc1nc(NCCCN2CCCC2=O)c2ncn(-c3ccsc3)c2n1	17	9	1	0	.	.
CCOc1ccc(NC(=O)Nc2cccc(OC)c2)c([N+](=O)[O-])c1	-13	1	10*	0	0	0
Cn1nccc1Nc1nc(C(=O)NCc2cccc(C(F)(F)F)c2)cs1	-9	20	8.7*	0	0	-2
COc1cc(C2NC(=O)NC(C)=C2C(C)=O)cc(Br)c1OCc1ccccc1 (centres undefined)	-8	19	5.7*	0	2	10
O=S(=O)(c1ccccc1)N1CCN(Cc2ccccc2)CC1	3	12	0	0	.	.
Cc1cccc(C(=O)Oc2ccc(/C=N/N=C(N)N)cc2)c1	65*	-14	8.5*	0	-1	-14
COCCCNS(=O)(=O)c1ccc2[nH]c(=O)[nH]c2c1	-6	-3	6.0*	0	1	16
COc1ccc(/C(N)=N/OC(=O)COc2ccc(Cl)c(C)c2)cc1	10	-16	-1	0	.	.
COC(=O)c1ccc(C(=O)OC)c(NS(=O)(=O)c2ccc(OC)c(Cl)c2Cl)c1	-6	12	9.5*	1	1	-14
CCc1ccccc1NC(=O)c1ccc(N2CCCCCC2)c([N+](=O)[O-])c1	1	-9	-2	0	.	.
O=C(NNC(=S)Nc1ccccc1Cl)C1CC1	6	5	6.0*	0	1	9
O=C(Cn1ccc2ccccc21)N1CCC(Cn2cnc3ccccc32)CC1	-8	-1	0	0	.	.
Cc1cc(S(=O)(=O)N2CCN(c3ccc(F)cc3)CC2)c(Cl)cc1Cl	-11	5	5.3*	0	1	5
O=C1C(=O)N(Cc2ccc(Cl)c(Cl)c2)c2ccc([N+](=O)[O-])cc21	8	-4	2	0	.	.
CCOc1ccc2nc(SCC(=O)Nc3ccc4c(c3)OCCO4)c(C#N)cc2c1	5	5	6.4*	0	0	-10
COc1ccc(C(C)(C)C)cc1NC(=O)COC(=O)c1ccc[nH]c1=O	3	11	-1	0	.	.
Cc1ccccc1CN1CCN(Cc2cccc(OCCO)c2)CC1CCO (centres undefined)	5	9	5.9*	0	0	1
Cc1ccc(-c2cnc(N3CCC4(CC3)OCCO4)nc2)cc1	-49	3	-3	0	.	.
COc1cccc(CN2CCC(=O)N(Cc3ccccn3)CC2)c1	12	15	0	0	.	.
CNC(=O)OCc1ccc(-c2ccc(Cl)cc2)o1	-11	0	5.9*	0	0	7
Cc1cccc(N(Cc2c(F)cccc2Cl)S(C)(=O)=O)c1	6	5	6.9*	1	-1	-14
COc1cccc(NS(=O)(=O)c2ccc(OC)c(Cl)c2Cl)c1	12	4	0	0	.	.
O=C1CCCc2nc(N3CCN(Cc4ccccc4)CC3)ncc21	-6	14	6.9*	0	0	8
CCN1CCN(C(c2ccc(OC)cc2OC)c2nnnn2CCOC)CC1 (centres undefined)	0	-1	0	0	.	.
Cc1cc2ccccc2n1CCNC(=O)c1ccc(Br)cc1	-13	1	5.0*	0	0	7
